# Experimental data from PubChem BioAssay AID1159580 (chemical genetic matrix, 2015).
# Where “and” joins values, the source holds several entries; their conditions need not be identical. Equal entries are not always repeated. Among all 5,500 compounds or so, about 2,000 (36%) were called active. About 18% were inconclusive and are not listed. The list shows a part of the results. A number with no mark means an inactive call. Rule as the data show it: active = normalized growth mostly below about 0.91 (no sharp cut-off); inconclusive = no clear call, values can overlap the other calls; inactive = mostly above about 0.92.
# Experiment: chemical genetic growth profiling, strain panel (AID 1159580);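 also: tested at 20 µM; growth read once vehicle control cultures reached saturation at 30 °C; 1 = growth at the plate median or of vehicle wells; lower values mean less growth of the strain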
# Conditions: S. cerevisiae deletion strains, growth OD
smiles,measurement,setting,value
COc1cc(O)c(C)c(O)c1,normalized growth,"locus YAL013W, strain DEP1, active compounds read low",0.999
same,normalized growth,"locus YAL021C, strain ccr4, active compounds read low",1.03
same,normalized growth,"locus YAL026C, strain drs2, active compounds read low",1.02
same,normalized growth,"locus YAL030W, strain snc1, active compounds read low",1.02
same,normalized growth,"locus YBL061C, strain skt5, active compounds read low",1.01
same,normalized growth,"locus YBR009C, strain hhf1, active compounds read low",1.02
same,normalized growth,"locus YBR021W, strain FUR4, active compounds read low",0.995
same,normalized growth,"locus YBR023C, strain chs3, active compounds read low",1.02
same,normalized growth,"locus YBR171W, strain sec66, active compounds read low",1.03
same,normalized growth,"locus YBR229C, strain ROT2, active compounds read low",0.998
same,normalized growth,"locus YBR231C, strain swc5, active compounds read low",1.01
same,normalized growth,"locus YBR279W, strain paf1, active compounds read low",1.01
same,normalized growth,"locus YCL011C, strain gbp2, active compounds read low",1
same,normalized growth,"locus YCL016C, strain dcc1, active compounds read low",1
same,normalized growth,"locus YCL029C, strain bik1, active compounds read low",1.04
same,normalized growth,"locus YCL061C, strain MRC1, active compounds read low",1.01
same,normalized growth,"locus YCL069W, strain vba3, active compounds read low",1.01
same,normalized growth,"locus YCR088W, strain abp1, active compounds read low",1.01
same,normalized growth,"locus YDL005C, strain med2, active compounds read low",1.01
same,normalized growth,"locus YDL035C, strain GPR1, active compounds read low",1.01
same,normalized growth,"locus YDL040C, strain nat1, active compounds read low",1.01
same,normalized growth,"locus YDL074C, strain BRE1, active compounds read low",1.02
same,normalized growth,"locus YDL101C, strain DUN1, active compounds read low",1.01
same,normalized growth,"locus YDL134C, strain PPH21, active compounds read low",1
same,normalized growth,"locus YDL185W, strain tfp1, active compounds read low",1.02
same,normalized growth,"locus YDL192W, strain arf1, active compounds read low",1
same,normalized growth,"locus YDR001C, strain nth1, active compounds read low",1.01
same,normalized growth,"locus YDR069C, strain doa4, active compounds read low",1.01
same,normalized growth,"locus YDR101C, strain arx1, active compounds read low",1
same,normalized growth,"locus YDR137W, strain rgp1, active compounds read low",1.05
same,normalized growth,"locus YDR150W, strain NUM1, active compounds read low",0.995
same,normalized growth,"locus YDR159W, strain sac3, active compounds read low",1.01
same,normalized growth,"locus YDR162C, strain NBP2, active compounds read low",1.02
same,normalized growth,"locus YDR195W, strain ref2",1.02
same,normalized growth,"locus YDR297W, strain sur2, active compounds read low",1.01
same,normalized growth,"locus YDR318W, strain mcm21, active compounds read low",1.01
same,normalized growth,"locus YDR334W, strain swr1, active compounds read low",1.02
same,normalized growth,"locus YDR335W, strain msn5, active compounds read low",1.04
same,normalized growth,"locus YDR388W, active compounds read low",1
same,normalized growth,"locus YDR392W, strain spt3, active compounds read low",1.03
same,normalized growth,"locus YDR502C, strain sam2, active compounds read low",1.04
same,normalized growth,"locus YEL003W, strain gim4, active compounds read low",1.03
same,normalized growth,"locus YEL037C, strain rad23, active compounds read low",1.02
same,normalized growth,"locus YEL061C, strain CIN8 (second series), active compounds read low",1.02
same,normalized growth,"locus YEL061C, strain CIN8, active compounds read low",1
same,normalized growth,"locus YER015W, strain faa2, active compounds read low",1
same,normalized growth,"locus YER016W, strain bim1, active compounds read low",1.02
same,normalized growth,"locus YER110C, active compounds read low",1.01
same,normalized growth,"locus YER111C, strain swi4, active compounds read low",1.01
same,normalized growth,"locus YER155C, strain BEM2 (second series), active compounds read low",1.04
same,normalized growth,"locus YER155C, strain BEM2, active compounds read low",0.999
same,normalized growth,"locus YER167W, strain BCK2, active compounds read low",1
same,normalized growth,"locus YFR010W, strain ubp6, active compounds read low",1.02
same,normalized growth,"locus YGL078C, strain dbp3, active compounds read low",1.03
same,normalized growth,"locus YGL086W, strain mad1, active compounds read low",1.01
same,normalized growth,"locus YGL167C, strain pmr1, active compounds read low",1.01
same,normalized growth,"locus YGL173C, strain kem1, active compounds read low",1.02
same,normalized growth,"locus YGL227W, strain vid30, active compounds read low",1.01
same,normalized growth,"locus YGL240W, strain doc1, active compounds read low",0.977
same,normalized growth,"locus YGL248W, strain PDE1, active compounds read low",1.03
same,normalized growth,"locus YGL253W, strain hxk2, active compounds read low",1.02
same,normalized growth,"locus YGR135W, strain pre9, active compounds read low",1.02
same,normalized growth,"locus YGR252W, strain gcn5, active compounds read low",0.973
same,normalized growth,"locus YHR013C, strain ard1, active compounds read low",1.01
same,normalized growth,"locus YHR027C, strain rpn1, active compounds read low",1.01
same,normalized growth,"locus YHR030C, strain SLT2, active compounds read low",0.997 and 0.992
same,normalized growth,"locus YHR079C, strain IRE1 (second series), active compounds read low",1.01
same,normalized growth,"locus YHR079C, strain IRE1, active compounds read low",0.996
same,normalized growth,"locus YHR094C, strain hxt1, active compounds read low",1.01
same,normalized growth,"locus YHR129C, strain ARP1, active compounds read low",1.01
same,normalized growth,"locus YHR142W, strain chs7, active compounds read low",1.02
same,normalized growth,"locus YHR200W, strain rpn10, active compounds read low",1.02
same,normalized growth,"locus YIL066C, strain RNR3, active compounds read low",1.02
same,normalized growth,"locus YIL073C, strain SPO22, active compounds read low",1.13
same,normalized growth,"locus YIL125W, strain kgd1, active compounds read low",1.02
same,normalized growth,"locus YIR030C, strain dcg1, active compounds read low",1.01
same,normalized growth,"locus YJL092W, strain hpr5, active compounds read low",1.01
same,normalized growth,"locus YJL095W, strain BCK1 (second series), active compounds read low",1.01
same,normalized growth,"locus YJL095W, strain BCK1, active compounds read low",1.01 and 1
same,normalized growth,"locus YJL115W, strain asf1, active compounds read low",1.01
same,normalized growth,"locus YJL129C, strain trk1, active compounds read low",1.05
same,normalized growth,"locus YJL134W, strain LCB3, active compounds read low",1
same,normalized growth,"locus YJL154C, strain vps35, active compounds read low",1.01
same,normalized growth,"locus YJL164C, strain tpk1, active compounds read low",1.03
same,normalized growth,"locus YJL166W, strain qcr8, active compounds read low",1
same,normalized growth,"locus YJL168C, strain set2, active compounds read low",1.01
same,normalized growth,"locus YJL187C, strain SWE1 (second series), active compounds read low",1.01
same,normalized growth,"locus YJL187C, strain SWE1, active compounds read low",1.01
same,normalized growth,"locus YJR043C, strain POL32, active compounds read low",1.02
same,normalized growth,"locus YJR066W, strain TOR1, active compounds read low",0.906
same,normalized growth,"locus YJR075W, strain HOC1, active compounds read low",1
same,normalized growth,"locus YKL009W, strain mrt4, active compounds read low",1.16 [resistant] (active)
same,normalized growth,"locus YKL068W, active compounds read low",1.01
same,normalized growth,"locus YKL085W, strain MDH1 (second series), active compounds read low",1.02
same,normalized growth,"locus YKL085W, strain MDH1, active compounds read low",1.02
same,normalized growth,"locus YKL160W, strain elf1, active compounds read low",1.01
same,normalized growth,"locus YKL190W, strain CNB1, active compounds read low",0.998
same,normalized growth,"locus YKR001C, strain vps1, active compounds read low",1.02
same,normalized growth,"locus YKR026C, strain gcn3, active compounds read low",0.995
same,normalized growth,"locus YKR091W, strain srl3, active compounds read low",1.01
same,normalized growth,"locus YLL001W, strain dnm1, active compounds read low",1.01
same,normalized growth,"locus YLL026W, active compounds read low",1.01
same,normalized growth,"locus YLL041C, strain sdh2, active compounds read low",1.01
same,normalized growth,"locus YLR027C, strain aat2, active compounds read low",1.01
same,normalized growth,"locus YLR039C, strain RIC1, active compounds read low",1.02
same,normalized growth,"locus YLR058C, strain SHM2, active compounds read low",1.01
same,normalized growth,"locus YLR102C, strain apc9, active compounds read low",1.01
same,normalized growth,"locus YLR113W, strain HOG1, active compounds read low",0.975
same,normalized growth,"locus YLR221C, strain rsa3, active compounds read low",1.01
same,normalized growth,"locus YLR258W, strain gsy2, active compounds read low",1.02
same,normalized growth,"locus YLR262C, strain YPT6 (second series), active compounds read low",1.01
same,normalized growth,"locus YLR262C, strain YPT6, active compounds read low",1.05
same,normalized growth,"locus YLR268W, strain sec22, active compounds read low",1.02
same,normalized growth,"locus YLR320W, strain mms22, active compounds read low",1.02
same,normalized growth,"locus YLR330W, strain CHS5, active compounds read low",1
same,normalized growth,"locus YLR342W, strain FKS1 (second series), active compounds read low",1
same,normalized growth,"locus YLR342W, strain FKS1, active compounds read low",1.02
same,normalized growth,"locus YLR357W, strain rsc2, active compounds read low",1.02
same,normalized growth,"locus YLR370C, strain arc18, active compounds read low",1.02
same,normalized growth,"locus YLR371W, strain rom2, active compounds read low",1.01
same,normalized growth,"locus YLR384C, strain iki3, active compounds read low",1.03
same,normalized growth,"locus YLR418C, strain cdc73, active compounds read low",1.02
same,normalized growth,"locus YML016C, strain PPZ1, active compounds read low",1.01
same,normalized growth,"locus YML032C, strain rad52, active compounds read low",1
same,normalized growth,"locus YML120C, strain ndi1, active compounds read low",0.97
same,normalized growth,"locus YML124C, strain tub3, active compounds read low",1.01
same,normalized growth,"locus YMR058W, strain fet3, active compounds read low",1.01
same,normalized growth,"locus YMR078C, strain ctf18, active compounds read low",1.03
same,normalized growth,"locus YMR125W, strain sto1, active compounds read low",1.04
same,normalized growth,"locus YMR129W, active compounds read low",1.02
same,normalized growth,"locus YMR205C, strain PFK2, active compounds read low",1.01
same,normalized growth,"locus YMR223W, strain ubp8, active compounds read low",1.02
same,normalized growth,"locus YMR231W, strain pep5, active compounds read low",1.02
same,normalized growth,"locus YMR307W, strain GAS1, active compounds read low",1.01
same,normalized growth,"locus YNL067W, strain RPL9B, active compounds read low",1.01
same,normalized growth,"locus YNL071W, strain lat1, active compounds read low",1.03
same,normalized growth,"locus YNL183C, strain NPR1, active compounds read low",0.92
same,normalized growth,"locus YNL209W, strain ssb2, active compounds read low",1.03
same,normalized growth,"locus YNL233W, strain BNI4, active compounds read low",1.01
same,normalized growth,"locus YNL248C, strain rpa49, active compounds read low",1.04
same,normalized growth,"locus YNL250W, strain rad50, active compounds read low",1.03
same,normalized growth,"locus YNL271C, strain bni1, active compounds read low",1.03
same,normalized growth,"locus YNL298W, strain CLA4, active compounds read low",1.03
same,normalized growth,"locus YNL307C, strain MCK1, active compounds read low",1.03
same,normalized growth,"locus YNL322C, strain KRE1 (second series), active compounds read low",1.02
same,normalized growth,"locus YNR049C, strain mso1, active compounds read low",1.01
same,normalized growth,"locus YNR052C, strain pop2, active compounds read low",1.01
same,normalized growth,"locus YOL006C, strain TOP1, active compounds read low",1.19
same,normalized growth,"locus YOL012C, strain htz1",0.903
same,normalized growth,"locus YOL147C, strain pex11, active compounds read low",1.02
same,normalized growth,"locus YOR001W, strain rrp6, active compounds read low",1.02
same,normalized growth,"locus YOR061W, strain CKA2, active compounds read low",1.01
same,normalized growth,"locus YOR069W, strain VPS5, active compounds read low",1.01
same,normalized growth,"locus YOR070C, strain gyp1, active compounds read low",1.01
same,normalized growth,"locus YOR080W, strain dia2, active compounds read low",1.02
same,normalized growth,"locus YOR083W, strain WHI5, active compounds read low",1.01
same,normalized growth,"locus YOR106W, strain vam3, active compounds read low",0.998
same,normalized growth,"locus YOR136W, strain idh2, active compounds read low",1.02
same,normalized growth,"locus YOR144C, strain elg1, active compounds read low",1.01
same,normalized growth,"locus YOR184W, strain ser1, active compounds read low",1.02
same,normalized growth,"locus YOR231W, strain MKK1, active compounds read low",1.01
same,normalized growth,"locus YOR265W, strain rbl2, active compounds read low",1.01
same,normalized growth,"locus YOR270C, strain vph1, active compounds read low",1.05
same,normalized growth,"locus YOR290C, strain snf2, active compounds read low",0.988
same,normalized growth,"locus YOR316C, strain cot1, active compounds read low",1.01
same,normalized growth,"locus YPL051W, strain arl3, active compounds read low",1.02
same,normalized growth,"locus YPL078C, strain atp4, active compounds read low",1.03
same,normalized growth,"locus YPL106C, strain sse1, active compounds read low",1.01
same,normalized growth,"locus YPL240C, strain hsp82, active compounds read low",1.02
same,normalized growth,"locus YPL241C, strain CIN2, active compounds read low",1
same,normalized growth,"locus YPL256C, strain CLN2, active compounds read low",0.985
same,normalized growth,"locus YPR119W, strain clb2, active compounds read low",1.01
same,normalized growth,"locus YPR141C, strain kar3, active compounds read low",1.01
same,normalized growth,"locus YPR163C, strain tif3, active compounds read low",1.03
same,normalized growth,"locus YPR167C, strain met16, active compounds read low",1.03
same,normalized growth,"strain wtn01, active compounds read low",1.02
